{"source": "PubChem BioAssay (NCI)", "note": "This is part of a sample that, as a whole, favours compounds with a hit. Of some 83,000 tested, about 20% had one in any assay.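 Compound tested at a single concentration for 48 hours in 96-well plates; a percent growth value below 10 was scored as active.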 A number with no mark means an inactive call. Activity calls are given as the source filed them."}
{"system": "MCF7 breast", "test": "NCI-60 one-dose screen, 48 h (100 = growth as untreated, 0 = no growth, -100 = all killed)", "details": "10 µM unless noted"}
{"smiles": "O=C(OCC1CCCO1)c1ccc([N+](=O)[O-])cc1", "note": "(stereo unspecified)", "growth": "95.6%"}
{"smiles": "Cc1ccc(NC(=O)c2ccccc2Cl)cc1", "growth": "99.4%"}
{"smiles": "C/C(O)=C(/C=N\\C(=S)Nc1ccc(S(=O)(=O)Nc2nccs2)cc1)C(=O)Nc1ccccc1C", "growth": "101%"}
{"smiles": "NC(=S)N/N=C/c1ccc(Cl)cc1", "growth": "93.4%"}
{"smiles": "Oc1ccc(CCC2CCNc3ccccc32)cc1", "note": "(stereo unspecified)", "growth": "98.6%"}
{"smiles": "O=C(NC1CCCCC1)c1ccc(Cl)cc1", "growth": "104%"}
{"smiles": "CCOC(=O)CO", "growth": "97.5%"}
{"smiles": "CC(c1ccccc1)N(C)C", "note": "(stereo unspecified)", "growth": "99.5%"}
{"smiles": "CC(CCC#N)(CCC#N)C(=O)c1ccccc1", "growth": "95.9%"}
{"smiles": "Cc1ccc2nc(-c3ccc(N=Cc4ccccc4O)cc3)sc2c1", "growth": "77.1%"}
{"smiles": "Nc1cc2ccccc2c(O)c1O", "growth": "-43.2% (active)"}
{"smiles": "CCOc1ccccc1NC(=O)CCl", "growth": "46.6%"}
{"smiles": "CCC12OC(COc3ccccc3)CN1CCN2c1ccccc1", "note": "(stereo unspecified)", "growth": "92.5% [100 µM]"}
{"smiles": "Cc1ccc(S(=O)(=O)CCCl)cc1", "growth": "100%"}
{"smiles": "CC(C)c1ccccc1NC(=O)N1CCC(C(C)C)CC1", "growth": "97.5%"}
{"smiles": "COc1ccc(C2CC(c3ccccc3)=Nc3ccccc3S2)cc1", "note": "(stereo unspecified)", "growth": "78.7%"}
{"smiles": "NC(CO)(CO)c1ccccc1", "growth": "95.9%"}
{"smiles": "C=CC(=O)OC1CCC(C(C)(C)CC)CC1", "note": "(stereo unspecified)", "growth": "96%"}
{"smiles": "Cc1[nH]n(-c2ccccc2)c(=O)c1C=NC(=S)C(N)=S", "growth": "100%"}
{"smiles": "COc1cccc2c1Cc1ccccc1-2", "growth": "100%"}
{"smiles": "NC(=O)N1CCOCC1", "growth": "93%"}
{"smiles": "CCC(=O)Oc1ccc2ccccc2c1", "growth": "101%"}
{"smiles": "C=CCN1CCCC1=O", "growth": "99.6%"}
{"smiles": "O=C(O)c1cccc(-n2ncc(Cl)c(Cl)c2=O)c1", "growth": "74.8%"}
{"smiles": "Cc1ccc(OC(=O)c2ccccc2)cc1", "growth": "97.4%"}
{"smiles": "O=Cc1c(O)c2ccccc2[nH]c1=O", "growth": "95.7%"}
{"smiles": "CC(=O)c1ccc(C)cc1", "growth": "100%"}
{"smiles": "N#Cc1ccc2nc[nH]c2c1", "growth": "96.8%"}
{"smiles": "CC(=O)[C@@]1(O)CC[C@H]2[C@@H]3CC[C@@H]4CC(=O)CC[C@]4(C)[C@H]3[C@@H](O)C[C@@]21C", "growth": "93.6%"}
{"smiles": "COC(=O)Cc1cc(COC(C)=O)ccc1C", "growth": "106%"}
{"smiles": "c1ccc(-c2ccc3ccccc3c2)cc1", "growth": "82.2%"}
{"smiles": "C=CCC(OC(C)=O)c1ccc(C(C)C)cc1", "note": "(stereo unspecified)", "growth": "113%"}
{"smiles": "C=C(OC(C)=O)c1ccccc1", "growth": "97.1%"}
{"smiles": "Nc1cccc2cccc(O)c12", "growth": "79.9%"}
{"smiles": "CC(=O)c1cccs1", "growth": "94.6%"}
{"smiles": "CSCCC(NC(=O)C(Cl)Cl)C(=O)O", "note": "(stereo unspecified)", "growth": "95.3%"}
{"smiles": "O=C(O)CSCC(=O)Nc1cc(C(F)(F)F)ccc1Cl", "growth": "102%"}
{"smiles": "CCCCNC(=O)c1ccc(OCC)cc1", "growth": "88.6%"}
{"system": "HCT-116 colon", "test": "NCI-60 one-dose screen, 48 h (100 = growth as untreated, 0 = no growth, -100 = all killed)", "details": "10 µM unless noted"}
{"smiles": "O=C(OCC1CCCO1)c1ccc([N+](=O)[O-])cc1", "note": "(stereo unspecified)", "growth": "103%"}
{"smiles": "Cc1ccc(NC(=O)c2ccccc2Cl)cc1", "growth": "114%"}
{"smiles": "C/C(O)=C(/C=N\\C(=S)Nc1ccc(S(=O)(=O)Nc2nccs2)cc1)C(=O)Nc1ccccc1C", "growth": "94.7%"}
{"smiles": "NC(=S)N/N=C/c1ccc(Cl)cc1", "growth": "100%"}
{"smiles": "Oc1ccc(CCC2CCNc3ccccc32)cc1", "note": "(stereo unspecified)", "growth": "89.3%"}
{"smiles": "O=C(NC1CCCCC1)c1ccc(Cl)cc1", "growth": "106%"}
{"smiles": "CCOC(=O)CO", "growth": "102%"}
{"smiles": "CC(c1ccccc1)N(C)C", "note": "(stereo unspecified)", "growth": "93.8%"}
{"smiles": "CC(CCC#N)(CCC#N)C(=O)c1ccccc1", "growth": "112%"}
{"smiles": "Cc1ccc2nc(-c3ccc(N=Cc4ccccc4O)cc3)sc2c1", "growth": "79.2%"}
{"smiles": "Nc1cc2ccccc2c(O)c1O", "growth": "-66.9% (active)"}
{"smiles": "CCOc1ccccc1NC(=O)CCl", "growth": "75.8%"}
{"smiles": "CCC12OC(COc3ccccc3)CN1CCN2c1ccccc1", "note": "(stereo unspecified)", "growth": "102% [100 µM]"}
{"smiles": "Cc1ccc(S(=O)(=O)CCCl)cc1", "growth": "118%"}
{"smiles": "CC(C)c1ccccc1NC(=O)N1CCC(C(C)C)CC1", "growth": "108%"}
{"smiles": "COc1ccc(C2CC(c3ccccc3)=Nc3ccccc3S2)cc1", "note": "(stereo unspecified)", "growth": "88.7%"}
{"smiles": "NC(CO)(CO)c1ccccc1", "growth": "101%"}
{"smiles": "C=CC(=O)OC1CCC(C(C)(C)CC)CC1", "note": "(stereo unspecified)", "growth": "104%"}
{"smiles": "Cc1[nH]n(-c2ccccc2)c(=O)c1C=NC(=S)C(N)=S", "growth": "89.5%"}
{"smiles": "COc1cccc2c1Cc1ccccc1-2", "growth": "101%"}
{"smiles": "NC(=O)N1CCOCC1", "growth": "106%"}
{"smiles": "CCC(=O)Oc1ccc2ccccc2c1", "growth": "102%"}
{"smiles": "C=CCN1CCCC1=O", "growth": "106%"}
{"smiles": "O=C(O)c1cccc(-n2ncc(Cl)c(Cl)c2=O)c1", "growth": "105%"}
{"smiles": "Cc1ccc(OC(=O)c2ccccc2)cc1", "growth": "105%"}
{"smiles": "O=Cc1c(O)c2ccccc2[nH]c1=O", "growth": "89.4%"}
{"smiles": "CC(=O)c1ccc(C)cc1", "growth": "105%"}
{"smiles": "N#Cc1ccc2nc[nH]c2c1", "growth": "105%"}
{"smiles": "CC(=O)[C@@]1(O)CC[C@H]2[C@@H]3CC[C@@H]4CC(=O)CC[C@]4(C)[C@H]3[C@@H](O)C[C@@]21C", "growth": "107%"}
{"smiles": "COC(=O)Cc1cc(COC(C)=O)ccc1C", "growth": "104%"}
{"smiles": "c1ccc(-c2ccc3ccccc3c2)cc1", "growth": "95.9%"}
{"smiles": "C=CCC(OC(C)=O)c1ccc(C(C)C)cc1", "note": "(stereo unspecified)", "growth": "110%"}
{"smiles": "C=C(OC(C)=O)c1ccccc1", "growth": "98%"}
{"smiles": "Nc1cccc2cccc(O)c12", "growth": "78.8%"}
{"smiles": "CC(=O)c1cccs1", "growth": "97.4%"}
{"smiles": "CSCCC(NC(=O)C(Cl)Cl)C(=O)O", "note": "(stereo unspecified)", "growth": "91.2%"}
{"smiles": "O=C(O)CSCC(=O)Nc1cc(C(F)(F)F)ccc1Cl", "growth": "107%"}
{"smiles": "CCCCNC(=O)c1ccc(OCC)cc1", "growth": "90.5%"}
